Drawing on PubChem BioAssay AID1508600 (Functional Genomics Laboratory (NCATS/FGL), 2020), this text covers z-score for 69 sequences.

In all, about 53,000 sequences went through this assay and about 3,700 (7%) were called active. This is one part of a sample in which actives are shown more often than they occur.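 The calls were made as follows: active = gene knockdowns whose robust z-score for IL-1 alpha signal is at least 2 or at most -2, so actives lie on both sides; inactive = the rest.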

The test can be described thus: Components of the Cytosolic LPS Sensing Pathway: Gene Identification via Genome-wide siRNA Screen. The conditions noted are these: RAW264.7 macrophages, IL-1a HTRF, actives lie on both sides, screened at 100 nM (by protocol), cells primed 5 h with Pam3CSK4 first. The text has this:
Non-canonical inflammasome activation by cytosolic LPS is a critical component of the host response to Gram-negative bacterial infection, however we lack a comprehensive understanding of the cellular processes that control this pathway. Here we describe a genome-wide siRNA screen to identify genes regulating the mouse macrophage IL-1 alpha response to cytosolic LPS.
RAW264.7 cells were maintained in complete DMEM media, comprising DMEM with 4.5 g/L glucose, 10% FBS (Gemini Bio-Products, West Sacramento, CA), 2 mM Glutamine (Lonza) and 20 mM HEPES (Lonza), hereafter complete DMEM.
The RNAi screen was conducted in 384-well format using the Ambion Silencer Mouse Genome siRNA Library (#4391425), which consists of three unique, nonoverlapping, nonpooled siRNAs for each of 17,000 gene targets. siRNA reagents ([…]) were stamped into 384-well white flat-bottom microplates (Corning, 3570) using a Velocity11 VPrep liquid handling system (Agilent) integrated into a BioCel robotic platform (Agilent) in columns 1-22, leaving columns 23-24 empty for negative (Ambion, Negative control #1) and positive (mouse Casp4) controls, respectively. The median value of each plate's negative control column was used to normalize sample wells, and the positive control was used to assess transfection efficiency and assay performance.
Lipofectamine RNAiMAX Transfection Reagent ([…]; Invitrogen) was added in […] serum-free, antibiotic-free media to plate wells using a Thermo Scientific Matrix WellMate and Microplate Stacker. Plates were incubated for 45 min at room temperature to allow for the sufficient formation of siRNA-lipid complexes. Cells were seeded at a density of 1x10^4 cells per well in 20 microL media containing 20% (vol/vol) FBS without antibiotics. The final concentration of siRNA in each well was 100 nM. Cells were cultured for 48h at 37 degrees C in 5% CO2 before addition of […] of TLR ligand Pam3CSK4 for 5 hours. The medium was then removed, replaced with […] growth media and cell were transfected with […] of LipidA and TransIT-TKO (Mirus) for 24 hour. At the end of the LipidA treatment, […] of supernatant was transferred to a 384 Greiner Bio-one non-binding low volume plate and […] of IL-1a HTRF reagent (Cisbio, 62MIL1APEH) was added and incubated at room temperature overnight. The plates were read on an EnVision plate reader (PerkinElmer). Cell viability was measured by adding 20ul Cell Titer Glo to the original plate and running a luminescence read on the EnVision. The quantified IL-1a signal for each siRNA gene-targeted well was divided by the median of the negative control wells and multiplied by 100 to achieve a negative control normalized value for each well/siRNA. This normalized value was then used to generate a robust z-score by first taking the log of each value and then by subtracting the median and dividing by the […].
For the sequence GGAGGAUCUUGAGUUGGAGTT against Nupr1l, the z-score was 2.32 (active).
Consider GGUUUCCUUUGUCUGUUUUTT against 9530091C08Rik, for which the z-score was -0.509 (inactive).
To GGAGUAUCGUUUAUUCAUUTT against Slc2a2 belongs 0.161 (inactive); to GGAGUCUUGGAAAAAAGGCTT against Rep15, -1.65 (inactive).
To CACUGCUGUAAUCCCUAUGTT against Olfr1002 belongs 0.4 (inactive); to CGUGACUCUGCUUUAACUCTT against Col27a1, -2.27 (active).
For GGGAUAUGUGAAGCCUCAGTT against Mospd3 the value was -1.21 (inactive); for GGGAAAUUUAAAAACCUGGTT against Hoxa2, -0.139 (inactive).
Consider GGAGUUGUUGUGCUUUUAATT against Tmem45a, for which the z-score is 3.02 (active).
For CCUUCUUAUUGCUUAACCCTT against Scd3 the value was 0.279 (inactive); for GGUGAAAAGGUUGAUGUCATT against Spertl, -0.368 (inactive); for GGUUUUGUACUUUCAUAGATT against Fam111a, 0.523 (inactive).
As to GGAAGUGCUGAAGGUGUACTT against Spire2, the z-score was 2.38 (active).
Regarding GGGAUAUCCUACCAGGUCATT against Ppard, the z-score is -1.24 (inactive).
To GGUAUUUUUGCAUUUGUCCTT against Pip4p2 belongs 1.32 (inactive); to GGUUAUCUUGAAUAAAGCUTT against Zfp346, -0.303 (inactive); to GUUUUUCAUACAGUAGUAGTT against Vmn1r27, 0.42 (inactive).
For GCUAAUUCAUGAAUUGAUGTT against Ofd1 the value was 1.01 (inactive); for GGUGGCUGAAGAUGUGACUTT against Ttyh1, -3.46 (active).
To GCCUGAUUGACUUAGAGUCTT against Eps8 belongs 0.821 (inactive).
In the case of GGAGGAGGCAGAAACAACATT against Tex46, the z-score was 1.87 (inactive).
For GGCUGUCAAAACAGUGCUCTT against Hmgcs2 the value was 1.45 (inactive).
Take GGGUGUGAGGGAUUUCAUCTT against Ndufa2: the z-score is 2.22 (active).
To CCGAAAACUUAUCUAGAAATT against BC023105 belongs -0.846 (inactive); to GCAAUAAGGGCAUUAUAAATT against Wdhd1, -0.407 (inactive).
For GGAAGAGACUUAUAAUGGUTT against Olfr1214 the value was 1.28 (inactive); for GGUACUAGAUGACAAAAACTT against Cfap20, 0.436 (inactive); for GGAAAAAGCUCAAAGGCGATT against Gap43, -0.216 (inactive).
Turning to CCCACCUUACAUAUAUUGATT against Srr, the z-score is 0.25 (inactive).
For GCAGUUGACAUUUACUCUCTT against Nol10 the value was 2.36 (active); for GGCGGAGGAAGAGUUCAACTT against Atp6v1e2, -0.393 (inactive).
For CCUAUGUCCACCACAAAUGTT against Ifi209 the value was -0.14 (inactive); for GGCCCUUACAGAGUCUGGATT against B930095G15Rik, 0.833 (inactive).
In the case of GGAUGAAGGGACGAAUUCATT against Pcdha6, the z-score is 0.635 (inactive).
For GGAGAAGCUGCUGGCAGAATT against Trub1 the value was -1.15 (inactive); for GGCACUGUUGUGGCUGAAATT against Coro1a, 1.47 (inactive).
To GCGAUGAGAUUGUUGCUGUTT against Ttc33 belongs 2.32 (active); to “GGAACUUUUUCAGAGCUCUTT against Senp3”, -1.6 (inactive); to CCCAUCCAUACAAAAAUGATT against Polm, -1.73 (inactive).
To GGAAAUCAAGCCCUACAUCTT against Col4a2 belongs 0.152 (inactive); to GGUAUCAUUUACUUUGAACTT against Gtf2f2, -0.0825 (inactive); to GGAUUCGUAAACUUCAGAUTT against Igf2bp3, 3.41 (active).
With GGCCCUAGAAAUAAUCUGCTT against Anks4b, the z-score is 0.0338 (inactive).
Turning to CGAUGCUGUUCUUCAAUGUTT against Krt222, the z-score is 1.23 (inactive).
For GCCAGUUCCUAUCUGGCUUTT against 4931428L18Rik the value was 1.03 (inactive); for GGAUUUGUUUUCAGAUGUGTT against Zfp329, -1.56 (inactive).
To GGAGUCUUCUCAAUUUGACTT against Olfr1105 belongs -0.617 (inactive).
For GGAGCUCUGGGACAAAUUCTT against Tbx20 the value was 1.34 (inactive); for GGACUGUGCAACUUUGUGGTT against Timp3, -0.634 (inactive).
Regarding CCUGCUCAACGGAGACCAUTT against Hmx3, the z-score was 3.47 (active).
To GGAGAAAAAAUUCUUAUCCTT against Prmt2 belongs -0.31 (inactive).
To GGACUGAACCCAAAUGCCUTT against Chtf8 belongs -1.45 (inactive); to GGCGAGCAUCGCUAUUGACTT against Zcrb1, 0.734 (inactive); to GGCUUUCCCAAAGACUUCUTT against Col11a2, 0.518 (inactive).
With GGCUACCUUCUACCUAAGGTT against Cyp2g1, the z-score is 1.42 (inactive).
To GGCUCAUUCCUCUUCUUCCTT against Serhl belongs -3.08 (active).
In the case of GGAAAACUAACCAAAAUAGTT against F3, the z-score is 1.45 (inactive).
For GGCUGGUGAAAGUCAAGGUTT against Arid4a the value was 0.503 (inactive).
To GGACUCACAGUUAAAAGUATT against Gtse1 belongs 1.2 (inactive); to CCAGAUGUCGGCAGAUAACTT against Pold4, 0.446 (inactive).
For GGAUAGACACUAGGAUCCUTT against Pdcd1lg2 the value was 0.721 (inactive); for GGCACGUGAUAAAGGGUUCTT against Pcdha7, 2.56 (active).
For GGUGAAGAGUGAUUUUAAUTT against Il10, the z-score is 1.03 (inactive).
GCAUUGGAACCAUGUGCUGTT against Prss46: the z-score is -1.59 (inactive).
As to GGACAAGAAGGAAAAGAAATT against Brd4, the z-score is -3.25 (active).
On to CUUUUACACCAUCAUGACGTT against Mrgpra5, for which the z-score was -2.06 (active).
In the case of GUCUCUUUGCCCUGUGCUATT against Vmn1r239-ps, the z-score was 0.0206 (inactive).
For GGUGACACCCAGAAUGAGCTT against Htatsf1 the value was 1.81 (inactive); for GGAAUUCUUGAAGAUUCCCTT against Ptpn7, 0.884 (inactive).
